The supplement of paper PMC10720658
± gives the standard deviation of the averaged measurements.

Tested on: AEK1 (Tb927.3.2440)
Assay: percent reduction in TR-FRET probe signal relative to DMSO control; higher = stronger displacement of ATP-site probe (binding)
Details: 1 µM; incubation time 1 h

`N#C/C(=C(/N)Sc1ccc(N)cc1)c1ccccc1C(F)(F)F` was tested. Which “percent reduction in TR-FRET probe signal” value (shortened to “percent reduction”) did it give?
Its value is 2.78 ± 13%.

`O=C(Nc1cccc(Nc2ncc(Br)c(NCCc3cnc[nH]3)n2)c1)N1CCCC1` was tested. Which “percent reduction” value did it give?
The value was 52.9 ± 12%.

How did the “percent reduction” value turn out when `N#Cc1c(Oc2ccc(F)c(NC(=O)Cc3cccc(C(F)(F)F)c3)c2)ccc2nc(NC(=O)C3CC3)sc12` was run?
Its value is 1.05 ± 9.1%.

`COc1cc2nccc(Oc3ccc(NC(=O)C4(C(=O)Nc5ccc(F)cc5)CC4)cc3)c2cc1OC.O=C(O)C[C@H](O)C(=O)O` [Cabozantinib malate (XL184)] was tested. Which “percent reduction” value did it give?
Its value is 4.34 ± 3.9%.

How did the “percent reduction” value turn out when `COc1ccc(C(=O)Nc2sc3c(c2C(N)=O)CCCC3)cc1OC` was run?
Its value is 1.85 ± 1.5%.

With `O=C1NC(=O)C(c2cnc3ccccn23)=C1c1cn2c3c(cc(F)cc13)CN(C(=O)N1CCCCC1)CC2` as the molecule, how does the “percent reduction” value read?
The value was -14.7 ± 8.7%.

For `Oc1ccc(-c2nc(-c3ccc(F)cc3)c(-c3ccncc3)[nH]2)cc1`, which “percent reduction” value is on record?
Its value is -5.77 ± 4%.

With `C=CC(=O)Nc1ccc2ncnc(Nc3cccc(Br)c3)c2c1` as the molecule, how does the “percent reduction” value read?
Its value is 12 ± 5.5%.

With `O=C(O)[C@]1(Cc2cccc(Nc3nccs3)n2)CC[C@@H](Oc2cccc(Cl)c2F)CC1` as the molecule, how does the “percent reduction” value read?
The value was 19.3 ± 12%.

Which “percent reduction” value does the source give for `CN(C)CCOc1ccc(-c2nc(-c3ccncc3)c(-c3ccc4c(c3)CC/C4=N\O)[nH]2)cc1` here?
The value was 3.05 ± 12%.

For `Cc1cnc(Nc2ccc(N3CCN(C)CC3)cc2)nc1Nc1cccc(S(=O)(=O)NC(C)(C)C)c1`, which “percent reduction” value is on record?
The value was 5.49 ± 1.9%.

`CNC(=O)c1ccccc1Nc1nc(Nc2ccc(N3CCOCC3)cc2OC)ncc1Cl` was tested. Which “percent reduction” value did it give?
The value was 25.1 ± 15%.

`Cc1nc(Nc2n[nH]c3c2CN(C(=O)N[C@H](CN(C)C)c2ccccc2)C3(C)C)c2sccc2n1` was tested. Which “percent reduction” value did it give?
Its value is 61.8 ± 9.6%.

How did the “percent reduction” value turn out when `Cl.Cl.c1cc(-c2cnn3cc(-c4ccc(OCCN5CCCCC5)cc4)cnc23)ccn1` [Dorsomorphin 2HCl] was run?
The value was -8.77 ± 4.9%.

`O=C1NC(=O)C(c2ccccc2[N+](=O)[O-])=C1Nc1ccc(O)c(Cl)c1` was tested. Which “percent reduction” value did it give?
Its value is -2.58 ± 9.4%.

How did the “percent reduction” value turn out when `Nc1nc(N)c2nc(-c3cccc(O)c3)c(-c3cccc(O)c3)nc2n1` was run?
The value was 19.3 ± 26%.

How did the “percent reduction” value turn out when `Cc1n[nH]c2ccc(-c3cncc(OC[C@@H](N)Cc4ccccc4)c3)cc12` was run?
The value was 14.1 ± 24%.

`Nc1cc(C(F)(F)F)c(-c2cc(N3CCOCC3)nc(N3CCOCC3)n2)cn1` [BKM120 (NVP-BKM120, Buparlisib)] was tested. Which “percent reduction” value did it give?
The value was 8.62 ± 16%.

How did the “percent reduction” value turn out when `COc1cc2ncc(-c3ccccc3)nc2cc1OC` [Tyrphostin AG 1296] was run?
Its value is -3.11 ± 5.3%.

For `Cc1ccc(C(=O)Nc2ccc(CN3CCN(C)CC3)c(C(F)(F)F)c2)cc1C#Cc1cnc2[nH]ncc2c1`, which “percent reduction” value is on record?
Its value is 29.4 ± 11%.

With `CC(C)(C)c1cc(/C=C(\C#N)C(N)=S)cc(C(C)(C)C)c1O` [Tyrphostin AG 879] as the molecule, how does the “percent reduction” value read?
Its value is 4.66 ± 0.43%.

With `CN1CC[C@H](c2c(O)cc(O)c3c(=O)cc(-c4ccccc4Cl)oc23)[C@H](O)C1` [Flavopiridol (Alvocidib)] as the molecule, how does the “percent reduction” value read?
Its value is -2.55 ± 4.6%.

For `O=C1c2ccc(Nc3ccc(F)cc3F)cc2CCc2ccc(OC[C@H](O)CO)cc21` [Skepinone-L], which “percent reduction” value is on record?
The value was -1.27 ± 10%.

How did the “percent reduction” value turn out when `CCCNC(=O)Nc1ccc(Oc2ncnc3cc(OC)c(OC)cc23)cc1Cl` was run?
The value was -3.67 ± 12%.

How did the “percent reduction” value turn out when `O=C(NCc1ccccc1)c1csc(Nc2ccncn2)n1` [Thiazovivin] was run?
The value was 10.4 ± 11%.

How did the “percent reduction” value turn out when `C[C@H]1[C@H](C)CC[C@]2(C(=O)O)CC[C@]3(C)C(=CC[C@@H]4[C@@]5(C)C[C@@H](O)[C@H](O)[C@@](C)(CO)[C@@H]5CC[C@]43C)[C@H]12` [Asiatic Acid] was run?
Its value is -8.28 ± 13%.

For `CCCCCCCCCCCCCCCCOP(=O)([O-])OCC[N+](C)(C)C` [Miltefosine], which “percent reduction” value is on record?
The value was 4.96 ± 18%.

Which “percent reduction” value does the source give for `C=CC(=O)Nc1cccc(Oc2nc(Nc3ccc(N4CCN(C)CC4)cc3OC)ncc2Cl)c1` here?
Its value is 3 ± 23%.

With `CNC(=O)c1cc(Oc2ccc(NC(=O)Nc3ccc(Cl)c(C(F)(F)F)c3)cc2)ccn1.Cc1ccc(S(=O)(=O)O)cc1` [Sorafenib Tosylate] as the molecule, how does the “percent reduction” value read?
Its value is 17 ± 12%.

How did the “percent reduction” value turn out when `CN1CCN(c2ccc(Nc3cc(-c4cccc(-n5ccc6cc(C7CC7)cc(F)c6c5=O)c4CO)cn(C)c3=O)nc2)CC1` was run?
Its value is 6.04 ± 9%.

How did the “percent reduction” value turn out when `Cc1ccc(-n2nc(C(C)(C)C)cc2NC(=O)Nc2ccc(OCCN3CCOCC3)c3ccccc23)cc1` [BIRB 796 (Doramapimod)] was run?
Its value is 1.12 ± 5.4%.

How did the “percent reduction” value turn out when `Oc1c(F)cc(-c2cnccc2-c2ccc(N3CCOCC3)cc2)cc1F` was run?
The value was 8.04 ± 13%.
